Screening data from PubChem BioAssay.
MITF act: activators of MITF-driven TRPM1 promoter activity in SK-MEL-5 cells. activation, % at 12.5 µM. actives 0.75% (n = 300,000). SK-MEL-5 TRPM1-promoter luciferase, 24 h; % of positive control, neutral wells = 0;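 active means mean activation of at least 80% with every replicate also reaching 80%; inconclusive means mean reaches 80% but some replicate falls short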
esBAF inh: SWI/SNF esBAF complex inhibition; mouse ES cells, Bmi1-luciferase knock-in reporter, 24 h; 100% = twice the neutral-well signal; reporter increase, % at 12.5 µM; actives 2% (n = 350,000); in the data active means activation above about 40%; inconclusive means no clear call, values can overlap the other calls;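 further: a rise in the Bmi1 reporter signal indicates esBAF inhibition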
AHR act: activators of human aryl hydrocarbon receptor; P35869; AHR-responsive luciferase reporter cells, luminescence; activation, % at 5 µM; actives 2.5% (n = 320,000); in the data active means activation above about 47%
Target sequence (P35869 whole entry, looked up): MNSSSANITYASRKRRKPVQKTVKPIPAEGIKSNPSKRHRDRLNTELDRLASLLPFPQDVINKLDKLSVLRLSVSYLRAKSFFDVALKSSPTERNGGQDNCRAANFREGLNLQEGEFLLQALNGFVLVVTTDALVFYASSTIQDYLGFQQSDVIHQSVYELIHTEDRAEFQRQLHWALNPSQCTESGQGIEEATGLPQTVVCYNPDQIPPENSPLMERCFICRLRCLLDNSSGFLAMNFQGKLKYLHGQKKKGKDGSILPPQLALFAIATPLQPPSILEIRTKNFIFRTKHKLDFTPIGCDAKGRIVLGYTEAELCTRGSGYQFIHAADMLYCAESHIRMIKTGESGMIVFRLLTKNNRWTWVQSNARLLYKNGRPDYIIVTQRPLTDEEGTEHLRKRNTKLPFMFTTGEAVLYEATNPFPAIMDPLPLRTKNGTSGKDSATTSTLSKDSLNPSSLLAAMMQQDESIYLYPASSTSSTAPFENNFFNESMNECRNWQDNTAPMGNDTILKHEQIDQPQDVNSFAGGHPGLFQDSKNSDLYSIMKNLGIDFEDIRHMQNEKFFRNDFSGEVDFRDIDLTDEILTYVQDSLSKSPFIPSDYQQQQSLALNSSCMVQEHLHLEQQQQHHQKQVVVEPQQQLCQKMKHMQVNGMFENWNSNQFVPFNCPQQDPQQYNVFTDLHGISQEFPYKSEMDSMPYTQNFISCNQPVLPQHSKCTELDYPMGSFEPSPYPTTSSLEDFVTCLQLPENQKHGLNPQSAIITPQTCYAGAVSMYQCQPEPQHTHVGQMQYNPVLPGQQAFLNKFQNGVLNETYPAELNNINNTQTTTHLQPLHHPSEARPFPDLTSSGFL
Wnt act: Wnt/beta-catenin pathway activation; Wnt/beta-catenin reporter cell assay, activator, plate reader; activation, % at 9.35 µM; actives 1.2% (n = 300,000); AID 743398; in the data active means activation above about 30%, passing the limit was not always enough; inconclusive means no clear call, values can overlap the other calls
GAA850 FXN act: activators of GAA850 frataxin (FXN) promoter. activation, % at 6 µM. actives 0.56% (n = 360,000). HEK293 lucGAA850 FXN promoter luciferase reporter, 24 h; percent of 10 µM SAHA response;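 active means activation above the average of all compounds screened plus 3 SD, cutoff fixed separately per campaign, cut at about 7.5% in these data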
A number is an active result; n = inactive; u = inconclusive; x = no result shown. A selection: hits, their analogues and other compounds. The true share with any hit is near 4.2%.

SMILES	MITF act	esBAF inh	AHR act	Wnt act	GAA850 FXN act
COCC#Cc1cnc2c(c1)C(=O)N([C@H](C)CO)C[C@@H](C)[C@@H](CN(C)C(=O)CN1CCOCC1)O2	x	n	x	x	x
COc1ccc(NC(=O)c2cc(C(C)C)on2)cc1OC	n	n	n	x	n
Cc1ccc(-c2nc(=S)c3c(n2Cc2ccco2)CCCC3)cc1	n	n	x	x	n
COc1ccc(Nc2nc(N)c([N+](=O)[O-])c(N3CCOCC3)n2)cc1	n	n	n	n	n
CC1CCN(Cc2nc(-c3ccccc3)no2)CC1	x	55	n	x	n
O=C(Nc1ccccc1F)C(=O)Nc1cccc2ccccc12	x	62.5	n	n	n
O=C(NCCN1C(=O)C2C3C=CC(C3)C2C1=O)NCc1ccccc1 (stereo not given)	n	n	n	n	n
C[C@@H]1CN([C@@H](C)CO)C(=O)c2cccc(NS(=O)(=O)c3cccs3)c2O[C@H]1CN(C)S(=O)(=O)c1ccccc1	x	n	x	x	x
COc1ccccc1NC(=O)c1sc2ncn(Cc3ccccc3C)c(=O)c2c1C	n	n	n	n	n
CN(C)c1ccc(N/C=C/C(=O)c2ccco2)cc1	n	n	n	43	n
CCC(=O)Nc1ccc2c(c1)ncn2C	n	n	n	n	n
O=[N+]([O-])c1ccc(/C=N/NC(=S)Nc2ccccc2)o1	n	x	n	x	n
CCOC(=O)N1CCN(C(=O)c2ccc3oc(CCc4ccccc4)nc3c2)CC1	x	n	x	n	n
Cc1cc(CNC(=O)c2cc(COc3ccc(F)c(F)c3)on2)nn1C	86	65	n	n	n
CCOc1ccc(S(=O)(=O)Nc2ccc(C(=O)NN)cc2)cc1	n	n	n	53.0	n
CC(C)CC(=O)Nc1ccc2oc(-c3ccncc3)nc2c1	n	67	n	n	n
COc1cc(NC(=O)c2cc3nc(C)cc(C)n3n2)c(OC)cc1Cl	100	52	n	x	n
Oc1ccc(/C=N/N2CCCCC2)c(O)c1O	n	n	n	n	n
CCCCn1c(O)c(/C=C2\C=NN=C2c2ccccc2)sc1=S	n	n	66	x	n
O=C(CN1CCOCC1)N[C@@H]1CC[C@H](CCNC(=O)Nc2cc(F)ccc2F)O[C@@H]1CO	x	n	x	x	x
COc1ccc(NC(=O)c2cc(OC)c(OC)c(OC)c2)cc1S(=O)(=O)N1CCCCC1	n	n	n	n	n
NC(=O)C1CCN(c2nc(-c3cccc(N)c3)cs2)CC1	n	80.7	n	n	n
Cc1nc2ccc(NC(=O)c3cncc(Br)c3)cc2s1	92.5	n	n	n	n
COc1cc(NC(=O)c2cc(C(C)C)on2)c(OC)cc1Cl	x	n	74	x	n
O=C(CN1CCOCC1)NCC[C@@H]1CC[C@H](NC(=O)Nc2ccc(C(F)(F)F)cc2)[C@H](CO)O1	x	n	x	x	x
SMILES	MITF act	esBAF inh	AHR act	Wnt act	GAA850 FXN act
Cc1ccc(Oc2nnc(-c3ccccc3)c3ccccc23)cc1	n	n	n	n	n
COc1ccc(C2=NCN(c3ccc(C)cc3)C(=S)N2)cc1	n	x	n	x	n
O=S(=O)(Nc1cccc(-c2ccc(N3CCCCCC3)nn2)c1)c1ccccc1Cl	n	44	n	n	n
COc1cccc(Nc2nnc(SCc3nc4ccccc4s3)s2)c1	n	x	67	n	n
CCOC(=O)C(=O)/C(C#N)=C/Nc1ccccc1	n	n	n	n	n
CCOC(=O)C(=CN=C(N)Nc1nc2ccccc2o1)C(=O)OCC	n	n	62.9	n	n
CO[C@H]1CN(C)C(=O)c2ccc(NC(=O)NC(C)C)cc2OC[C@@H](C)N(C(=O)CC2CC2)C[C@H]1C	x	n	x	x	x
CCOC(=O)c1cccc(N/C=C/C(=O)c2ccc(OC)c(OC)c2)c1	n	53	n	x	n
Cc1[nH]nc(Nc2ccc(Br)cc2)c1[N+](=O)[O-]	x	x	125.1	n	n
CC(C)(C)C1CCc2c(C(=O)N/N=C/c3cccs3)csc2C1 (stereo not given)	124.4	n	n	n	n
COc1ccc(NC(=O)N(C)C[C@@H]2Oc3ccc(NS(=O)(=O)c4cn(C)cn4)cc3C(=O)N([C@H](C)CO)C[C@@H]2C)cc1	x	n	x	x	x
Cc1ccc2c(c1)-c1cc(C)nn1C(c1ccc3c(c1)OCO3)N2 (stereo not given)	x	n	94	n	n
CC(C)NC(=O)N(C)C[C@H]1OCCCC[C@H](C)Oc2ccc(NS(=O)(=O)c3ccc(Cl)cc3)cc2C(=O)N([C@H](C)CO)C[C@H]1C	x	n	x	x	x
CC(C)NC(=O)Nc1ccc2c(c1)C(=O)N([C@@H](C)CO)C[C@@H](C)[C@H](CN(C)S(=O)(=O)c1cn(C)cn1)O2	x	n	x	x	x
Fc1ccccc1Nc1nc2ccccc2o1	100	n	n	n	n
Cc1ccccc1Cn1cc(NC(=O)c2cc(-c3ccco3)on2)cn1	n	n	56.6	n	n
Cc1ccc(-n2c(C)c(C)c3c(NCCCO)ncnc32)cc1	n	59	x	n	n
O=C(NNCc1ccccc1)c1ccccn1	n	n	x	36	n
COc1ccc(S(=O)(=O)N(C)C[C@@H]2OCCCC[C@@H](C)Oc3ccc(NC(=O)c4ccncc4)cc3C(=O)N([C@H](C)CO)C[C@@H]2C)cc1	x	n	x	x	x
Cc1ccc(N2C(=O)c3ccccc3C2=O)cc1C	n	n	n	n	n
Nc1nnnn1/N=C/C(Br)=C/c1ccccc1	n	52.9	n	n	n
O=C(Nc1ccccc1)N(O)c1ccc(Cl)cc1	n	68	60	x	n
CC(=O)N(CCc1ccccc1)Cc1cc2cc(C)ccc2[nH]c1=O	x	n	53.7	n	n
CCCNC(=O)Nc1ccc2c(c1)C(=O)N(C)C[C@@H](OC)[C@@H](C)CN(C(C)=O)[C@@H](C)CO2	x	n	x	x	x
COc1nc(C)ccc1-c1noc(-c2cccs2)n1	x	x	n	n	n
SMILES	MITF act	esBAF inh	AHR act	Wnt act	GAA850 FXN act
Cc1nc(N)nc(N)c1-c1ccc([N+](=O)[O-])cc1	n	x	x	n	n
C[C@H](CO)N1C[C@H](C)[C@@H](CN(C)S(=O)(=O)c2cn(C)cn2)OCCCC[C@H](C)Oc2ccc(NC(=O)Nc3ccc4c(c3)OCO4)cc2C1=O	x	44	x	x	x
CNC(=O)COC(=O)c1cc2c(C)nn(-c3ccc(F)cc3)c2s1	n	n	n	n	n
CN(C)CCCNC(=O)C[C@@H]1CC[C@H](NC(=O)Cc2cccnc2)[C@H](CO)O1	x	n	x	x	x
CCn1c(=O)cc(OCC(=O)N2CCCCCC2)c2ccccc21	x	n	n	n	n
O=C(Nc1ccc(F)c(Cl)c1)c1cc(-c2ccco2)on1	n	n	n	37.5	n
Cc1cc(C)c2c(N)c(C(=O)NNC(=O)c3ccccc3)sc2n1	n	66.4	n	n	n
